14 compounds from PubChem BioAssay (NCATS) can be followed below.

The structures appear in SMILES notation. Inconclusive results are not listed. Activity calls are given as the source filed them. The call rests on the fitted dose curve; in most records, active means well fitted inhibition curve with a large enough effect; inconclusive means small, poorly fitted or top-dose-only effect; inactive means flat fitted curve, though single readings scatter. *1 amine or outer side, *2 acyl side, *3 side chain or, on linkers, in order; H or OH if unused. Where a SMILES comes first, the peptide text is derived from it. Bridges are numbered along the chain shown (N, C = ends). [ ]: non-standard residue; d: D form. The star is where a group is joined. X5 = NC1=N[C@@H]([C@H](N[*:1])C(=O)[*:2])C[C@H](O)N1; ΔAla(Z-3-ureido) = NC(=O)N/C=C(\N)C(=O)O; β3hOrn = NCCC[C@H](N)CC(=O)*; Dap = NC[C@H](N)C(=O)O
On the % scale 0 is the no-effect control and ±100 the full control effect.

In this assay the test system is KB-3-1. The experiment in a line: Cytotoxic Profiling of Annotated Libraries Using Quantitative High-Throughput Screening (AID 1296008). Further: nearly all actives have a fitted effect of over 60% in size. As to conditions: Five cell lines viability, CellTiter-Glo ATP luminescence, 48-72 h; max response: active compounds read low. The method in brief: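 Cells exposed to compounds for 48 or 72 hr at 37 degrees Celsius. Viability read as ATP-coupled luminescence with CellTiter-Glo after 10 min at room temperature.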
For orientation: Cellular ATP, detected with luciferase, serves as a proxy for viable cell number.
Consider `[O-][N+](=Nc1ccccc1)c1ccccc1`, for which the max response was -7.74% (inactive).
Under `CN[C@@H]1[C@H](O[C@H]2[C@H](O[C@H]3[C@H](O)[C@@H](O)[C@H](N=C(N)N)[C@@H](O)[C@@H]3N=C(N)N)O[C@@H](C)[C@]2(O)C=O)O[C@@H](CO)[C@H](O)[C@H]1O` stands 22.5% (inactive); under `O=C1/C(=C\c2cccs2)CCC/C1=C\c1cccs1`, 8.4% (inactive).
To `NCCC[C@H](N)CC(=O)N[C@H]1CNC(=O)[C@H]([C@H]2C[C@H](O)NC(N)=N2)NC(=O)/C(=C/NC(N)=O)NC(=O)[C@H](CO)NC(=O)[C@H](CO)NC1=O` (β3hOrn-[Dap]SS[ΔAla(Z-3-ureido)][X5]; lactam 1-C) belongs -0.188% (inactive); to `CC1(C)S[C@@H]2[C@H](NC(=O)C3(N)CCCCC3)C(=O)N2[C@H]1C(=O)O`, -2.76% (inactive).
To `Cc1ncc(C[n+]2csc(CCOP(=O)(O)OP(=O)(O)O)c2C)c(N)n1` belongs -1.51% (inactive); to `CC(C)NCC(O)COc1ccccc1-n1cccc1` (centres undefined), 24.4% (inactive).
Turning to `CCN(CC)C(=O)c1cccnc1`, the max response was -8.56% (inactive).
To `O=S(=O)(O)CC(S)CS` (centres undefined) belongs 3.44% (inactive); to `COC(=O)CCC[N+](C)(C)C`, -6.27% (inactive); to `OCC1(CO)COC(C(Cl)(Cl)Cl)OC1`, 16.6% (inactive).
Under `C[N@+]12CCCC[C@@H]1CCC(=C(c1cccs1)c1cccs1)C2` stands -14.7% (inactive).
Under `Cc1cccc(C)c1NC(=O)NC1=CCCN1C` stands -2.58% (inactive); under `OC[C@@H](O)C(O)[C@H](O)CO`, 2.54% (inactive).
